For 70 compounds, INHIBITION results are on record in ChEMBL document CHEMBL4513216, “Probing the Open Global Health Chemical Diversity Library for Multistage-Active Starting Points for Next-Generation Antimalarials” (ACS Infect Dis, 2020).

Screen size: about 69,000 compounds; about 8,600 (12%) showed an effect of 50% or more. For the sample, strong results were picked, then their nearest neighbours and some compounds at random.

This experiment relates to Plasmodium berghei. Kind of experiment: Screen against P. berghei liver stage (PbLuc), transformed with Luciferase, at 10uM. Format: functional, HepG2. The following applies: tested at 10 uM.
For the compound `c1ccc(CO[C@H]2CC[C@H]3[C@H]2OCCN3Cc2nccs2)nc1`, the INHIBITION is reported as 22.2%. `Cc1cnc(N2CCCC3(CCCN3CC(=O)N(C)C)C2)nc1` (stereo not given): the INHIBITION is listed as 79.2%. On to `COc1cccc(CN2CCCCC2Cn2nc(C)nc2C)c1` (stereo not given), for which the INHIBITION amounted to -59.4%.

For the compound `CS(=O)(=O)C1(C(=O)NC2CCc3nccn3C2)CCCC1` (stereo not given), the INHIBITION was found to be 74.8%. For the compound `CCc1nc(CN2CCCN(C(=O)Cc3cccs3)CC2)cs1`, the INHIBITION came out at 55.1%. As for `CN1CCc2c(CNc3ncccn3)n[nH]c2C1`, the INHIBITION came out at 27.5%. For the compound `Cc1cccc(CC(=O)N2CCN(c3nccn3C)CC2)c1`, the INHIBITION was determined as -14.7%. The result for `CSc1ccc(C(=O)N2CC(=O)N(Cc3cccs3)CC(O)C2)cc1` (stereo not given) reads 19.2%. As to `Cc1occc1C(=O)N1CCO[C@H]2[C@H](OCc3cccnc3)CC[C@@H]21`, the INHIBITION was found to be 34.4%. Turning to `COc1ccc(-c2noc(C(N)CCSC)n2)cc1` (stereo not given), the INHIBITION was 36.2%.

For the compound `COc1ccc(OCc2cc(C(=O)N3CCC(O)CC3)n[nH]2)c(Cl)c1`, the INHIBITION was -3.75%. As for `O=C(C1CCCc2[nH]ncc21)N1CCCC2(C1)OCCO2` (stereo not given), the INHIBITION came out at 50.8%. Regarding `COC(=O)c1ccccc1C(=O)N(CCN(C)C)Cc1sccc1C`, the INHIBITION is given as 8.03%. The result for `Cc1cnc(N2CCC3(CC2)CC3CNC(=O)N(C)C)nc1` (stereo not given) reads 7.24%. `O=C(CN1CCS(=O)(=O)CC1)NC1CCCOc2ccccc21` (stereo not given): the INHIBITION is 63.6%. Take `CCc1ccc(CN2CCN(c3ncc(Cl)cn3)CC2)nc1`: the INHIBITION came to 50.1%. Regarding `CN(CC(=O)N1CCC(Oc2ccc(C(F)(F)F)cn2)CC1)S(C)(=O)=O`, the INHIBITION was -20.5%. Take `Cc1cccc(CN2CCn3c(C(=O)N(C)C)cnc3C2)c1`: the INHIBITION stood at 50.9%. On to `Cn1cc(CN2CCC(F)(F)C3(CCN(c4ncc(F)cn4)C3)C2)cn1` (stereo not given), for which the INHIBITION was 12.5%. Regarding `CCCS(=O)(=O)N1CCC2(CCN(Cc3cccc(F)c3)C2=O)C1` (stereo not given), the INHIBITION is listed as 16.8%. Consider `CCn1cc(NC(=O)NCCc2ccc3c(c2)OCO3)cn1`, for which the INHIBITION is -23.9%. Regarding `O=C(NCCC(=O)N1CCCc2ccccc21)c1c(O)cc(F)cc1F`, the INHIBITION amounted to 73.9%. The result for `COCCn1ccnc1C1CCCN(C(=O)c2cc(F)cc(F)c2)C1` (stereo not given) reads 40.2%; that for `CC(=O)N1CCc2ncc(CNC(=O)C3CCC3)n2CC1`, 15.4%. Regarding `O=C(NCC1Cn2nnc(-c3ccoc3)c2CO1)c1ccc[nH]1` (stereo not given), the INHIBITION is listed as 27.4%. For `CC1CCN(c2ncc(C#N)c(N)n2)CC1`, the INHIBITION was -10.3%. Consider `Cc1cccc(C(=O)Oc2cc(=O)n3cccc(C)c3n2)c1`, for which the INHIBITION turned out to be -51.1%.

Take `Cc1ccccc1OCC1CCCN(c2cc(N)nc(N)n2)C1` (stereo not given): the INHIBITION was determined as 73.8%. For the compound `COc1ccc(OC)c(CN2CCC(c3cc(O)nc(C)n3)C2)c1` (stereo not given), the INHIBITION was found to be 41.2%. Regarding `CC(C#N)CSc1ccccc1NCC(=O)Nc1ccc(F)cc1` (stereo not given), the INHIBITION is 11.1%. The result for `CS(=O)(=O)c1ccc(CN2CCCCC2c2cccc(F)c2)cc1` (stereo not given) reads 34%.

With `CC(C)(O)CCc1cccc(C(=O)NCc2nccs2)c1`, the INHIBITION is recorded as 56.3%. Regarding `CSc1ccc2cc(CN(C)CCc3cn[nH]c3)c(=O)[nH]c2c1`, the INHIBITION was 20.8%. The result for `O=C(CCN1CCc2ccccc21)N1C[C@@H](O)[C@H](N2CCOCC2)C1` reads -8.12%. Turning to `Cc1ccccc1C(=O)N1C[C@@H]2C(CN(C)CCc3ccccn3)[C@@H]2C1` (stereo not given in full), the INHIBITION came to 55.4%.

Regarding `O=C(CCc1nc(-c2ccccn2)no1)N1CCCC1c1ccsc1` (stereo not given), the INHIBITION was 7.08%. Regarding `Cc1cnc(N2CCC(c3ccccc3)CC2)nc1-c1ccnn1C`, the INHIBITION came to 68%. As for `CCc1nnc(CN2CCN(C(C)=O)CC2)o1`, the INHIBITION is listed as 9.65%. Consider `O=C(c1cccs1)N1CCC[C@]2(C[C@@H](OCc3ccncc3)CO2)C1`, for which the INHIBITION is -41%. The result for `Cc1nccn1C1CCCN(C(=O)c2ccc(N(C)C)nn2)C1` (stereo not given) reads -22.9%; that for `CN(C)C(=O)C1OC2(CCN(C(=O)c3ccco3)CC2)c2ccccc21` (stereo not given), 12.7%. As for `CCCNc1c(NC(=O)NCCOC)c(=O)oc2ccccc12`, the INHIBITION turned out to be -24.7%. Take `CCC(CNC(=O)c1ccc(=O)[nH]n1)N1CCc2ccccc2C1` (stereo not given): the INHIBITION is reported as 28.5%. The result for `CN(C)c1nc2c(c(N(C)Cc3n[nH]c4c3CCCC4)n1)CCNCC2` reads 70.2%. `CN(c1ncc(S(N)(=O)=O)s1)C1CCc2ccccc21` (stereo not given): the INHIBITION is listed as 36.5%. On to `Cc1ccc(CNCCN2CCOCC2)o1`, for which the INHIBITION is listed as 5.34%.

As to `N#Cc1cccc(S(=O)(=O)Nc2c(F)cccc2N2CCCC2)c1`, the INHIBITION is 50.1%. For `O=C(c1ccc2nccnc2c1)N1CCN(CCO)[C@@H]2CS(=O)(=O)C[C@@H]21`, the INHIBITION was 41.5%. For `CN(Cc1cc(C2CC2)on1)C(=O)C(c1cccnc1)N1CCCC1` (stereo not given), the INHIBITION is 48.9%. In the case of `CN(C)[C@@H]1CCN(C(=O)CC2CC2)[C@H]1Cc1cnn(C)c1`, the INHIBITION is listed as 4.27%.

As to `COC(=O)N1CCCCC1C(=O)N1CCN(c2cccnc2)CC1` (stereo not given), the INHIBITION stood at 82.2%. Regarding `CC(C)c1nnc(NC(=O)c2cccc(OCC(F)(F)F)n2)[nH]1`, the INHIBITION amounted to -38.6%. Regarding `CCCc1n[nH]c(C2CN(CCCS(=O)(=O)N(C)C)CCO2)n1` (stereo not given), the INHIBITION is listed as -21.7%.

Turning to `Cc1ccccc1-c1cncc(C2CCN(C)CC2)n1`, the INHIBITION turned out to be 38.1%. In the case of `Cc1nn(C)c2cnn(Cc3ccc(C(=O)NC4CC4)o3)c12` it was 16.8%; in that of `CN(CCc1cn[nH]c1)C(=O)CCc1ccc(Cl)cc1`, 49%; in that of `O=C(C1CCOCC1)N1CCO[C@H]2[C@H](OCc3ccncc3)CC[C@@H]21`, 14.1%. On to `Cc1nc(COC[C@@H]2CC[C@H]3[C@H](CCN3S(C)(=O)=O)O2)cs1`, for which the INHIBITION is 25%. In the case of `Cc1nn(CCN2CCSCC2)cc1CNCc1ccccn1` it was 23.5%; in that of `O=C(O)c1c(-c2ccoc2)ncc2c1CCN(C1CCOC1)C2` (stereo not given), 21.6%.

As to `CCN1CCCC1CNCc1cc2cc(OC)c(OC)cc2[nH]c1=O` (stereo not given), the INHIBITION is reported as 18.3%. In the case of `CCCS(=O)(=O)N1CCN(CCCO)CC1` it was 11.5%. For the compound `Cc1cnccc1NCCNC(=O)[C@H]1CNC[C@H](C(=O)N2CCCC2)C1`, the INHIBITION is given as 15.9%. On to `COc1cc(OC)cc(-c2cc(CN)nc3ccnn23)c1`, for which the INHIBITION was -18.2%. As to `CC(=O)Nc1cccc(CN2CCN(C3=NCC(C)(C)S3)CC2)c1`, the INHIBITION is 42.1%.

Turning to `O=C(c1cc[nH]n1)N1CCC(F)(F)C2(CCN(c3ccccn3)C2)C1` (stereo not given), the INHIBITION stood at 37.8%.

`O=C(NCC1CCCO1)C1CCN(Cc2nc(C3CC3)no2)CC1` (stereo not given): the INHIBITION is given as 40.2%. Take `Cc1cnc(C(=O)N2CCc3ncnc(-c4cnn(C)c4)c3CC2)cn1`: the INHIBITION was -3.33%. As to `O=C(c1ccc(=O)[nH]n1)N1CCC(CN2CCOCC2)CC1`, the INHIBITION was determined as -40.5%. Consider `CCS(=O)(=O)c1ccc(N2CCC(NC(=O)CCC(C)C)CC2)cc1`, for which the INHIBITION is 42.6%.
